High-throughput results (PubChem BioAssay)
An excerpt weighted towards active compounds, which were near 21% of everything screened.
TDP1 cell noCPT = qHTS for Inhibitors of human tyrosyl-DNA phosphodiesterase 1 (TDP1): qHTS in cells in absence of CPT; DT40 Tdp1-/- hTDP1 cells, no CPT, ATP luminescence, 48 h; Potency, µM (titrated, usually from 46.2 µM), for inactives: at the highest dose activity change, negative = growth inhibition, actives largely listed as inhibitors; 420,000 tested, 15% active; AID 686978, 2013; further: potency means the concentration at half of the fitted maximal effect; nearly all actives have a fitted effect of over 55% in size
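Chicken DT40 Tdp1-/- cells stably complemented with human TDP1 were seeded at 400 cells/well with DMSO in place of 20 nM camptothecin. After compound pinning, cells grew at least 48 hr at 37 °C; viability read by CellTiter-Glo luminescence.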
TDP1 cell CPT = DT40-hTDP1 cell growth loss with CPT; chicken DT40 Tdp1-/-;hTDP1 cells + 20 nM CPT, ATP luminescence, 48 h; Potency, µM (series often up to 46.2 µM), inactives show at the highest dose activity change, negative = growth inhibition, usual class: inhibitors; 420,000 tested, 12% active; AID 686979; further: potency means the concentration at half of the fitted maximal effect; nearly all actives have a fitted effect of over 55% in size
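Chicken DT40 Tdp1-/- cells stably complemented with human TDP1 were seeded at 400 cells/well in medium containing 20 nM camptothecin, exposed to pin-transferred compounds, and grown at 37 °C for at least 48 hr. Viability was read as ATP luminescence.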
RORgamma inh = blocks mouse ROR gamma transcriptional activity | P51450 | Drosophila S2 Gal4-RORgamma UAS-luciferase reporter, 20 h | Potency, µM (highest dose often 53.6 µM), without a hit: at the top dose activity change, negative = inhibition, usual class: inhibitors | 310,000 tested, 5.4% active; further: potency means the concentration at half of the fitted maximal effect; nearly all actives have a fitted effect of over 60% in size
Target sequence (P51450 whole entry, looked up, the tested form may be a part): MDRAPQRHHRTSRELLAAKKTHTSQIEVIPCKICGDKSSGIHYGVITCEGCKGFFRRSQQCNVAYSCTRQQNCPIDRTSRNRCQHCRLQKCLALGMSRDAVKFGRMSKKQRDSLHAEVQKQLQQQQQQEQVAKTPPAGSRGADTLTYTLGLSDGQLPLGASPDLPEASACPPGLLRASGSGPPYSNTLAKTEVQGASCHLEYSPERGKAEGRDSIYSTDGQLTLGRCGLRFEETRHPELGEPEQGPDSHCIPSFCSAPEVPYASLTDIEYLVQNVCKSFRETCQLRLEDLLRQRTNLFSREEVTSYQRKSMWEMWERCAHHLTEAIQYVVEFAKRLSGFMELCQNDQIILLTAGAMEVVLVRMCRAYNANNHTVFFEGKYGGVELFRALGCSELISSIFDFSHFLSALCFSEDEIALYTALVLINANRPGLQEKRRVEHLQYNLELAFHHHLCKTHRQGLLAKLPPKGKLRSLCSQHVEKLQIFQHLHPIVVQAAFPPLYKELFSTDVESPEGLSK
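Stably transfected Drosophila Schneider cells are the test system, with ROR gamma fused to Gal4 and luciferase under UAS control; luminescence is read after 20 hr of 700 uM copper sulfate induction at ambient temperature.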
IL1B secr inh = inflammasome signaling inhibition, IL-1 beta readout; activity change, % at 57.5 µM; THP-1 LPS/ATP IL-1B secretion, AlphaLISA, 16 h; active compounds read low; 360,000 tested, 4.7% active; in the data active means activity change below about -50%; inconclusive means mostly about -30% to -49%
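Secreted IL-1B measured by AlphaLISA bead assay after 16 h compound exposure of THP-1 cells; compounds (final up to 57.5 uM) added 1 h before LPS (250 ng/mL) and ATP (1.25 mM) stimulation; lower signal means less secretion.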
VP16 counter = counter-screen for ROR gamma inhibitors: Gal4-VP16 reporter; Potency, µM (highest dose often 53.6 µM), without a hit: at the highest dose activity, negative = inhibition, hits mostly inhibitors; AID 2546; 310,000 tested, 3.5% active; Drosophila S2 Gal4-VP16 UAS-luciferase, luminescence, 20 h;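 further: Gal4-VP16 expression switched on by copper sulfate through the metallothionein promoter; potency means the concentration at half of the fitted maximal effect; nearly all actives have a fitted effect of over 50% in size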
ELG1 DNA repair = blocks ELG1-dependent DNA repair in HEK293T cells; 330,000 tested, 2.3% active; Potency, µM (doses to about 46.1 µM), for inactives: at the highest dose activity change, negative = inhibition, hits mostly inhibitors; HEK293T ELG1-luciferase reporter, luminescence, 16 h; DNA damage induced by 5-fluorouridine; further: potency means the concentration at half of the fitted maximal effect; nearly all actives have a fitted effect of over 55% in size
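Step one: seed 2,000 cells per well. Step two: pin-transfer compound or DMSO alongside 5-fluorouridine. Step three: incubate 16 hr, 37 °C, 5% CO2. Step four: add ONE-Glo, wait 30 min, read luminescence.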
Active calls of the source: *; i = inactive; ? = inconclusive; . = no result shown; ! = not confirmed by another sample; [ ] = dose if it differs, or a comment. Unless noted, the call rests on the fitted dose curve; in most records, active means well fitted curve in the direction sought with a large enough effect; inconclusive means small, poorly fitted or top-dose-only effect, or another doubt; inactive means no such curve, though single readings can be large; an effect the other way counts as inactive or inconclusive. On the % scale 0 is the no-effect control and ±100 the full control effect.

SMILES	TDP1 cell noCPT	TDP1 cell CPT	RORgamma inh	IL1B secr inh	VP16 counter	ELG1 DNA repair
Cc1ncoc1C(=O)NCc1nc(-c2cccc(NC(=O)c3ccccn3)c2)oc1C	?	-5.9%[9.04 µM]	.	.	.	.
C/C(CCc1ccc2c(c1)OCO2)=N\N=C1\NC(=O)CC(C(=O)Nc2ccccc2F)S1 (stereo not given)	-17.1%	-8.7%	11.2µM*	32.5	?	3.9%
Cc1cc(O)c(-c2cc(C(=O)NCCc3ccc(S(N)(=O)=O)cc3)[nH]n2)cc1C	?	-2.5%	-12.6%	20.8	5.0%	-12.4%
O=C(Cn1cc(C(F)(F)F)cc(Cl)c1=O)NCCc1ccccc1	-7.1%	-0.3%	10.7%	17.0	4.7%	?
COc1ccc(N2CCN(CCCNC(=O)c3cc(Nc4ccc(OC)cc4OC)nc4ccccc34)CC2)cc1	20.6µM*	23.1µM*	.	.	.	.
COc1ccc(NC2CCCN(C(=O)c3cc4ncccn4n3)C2)cc1 (stereo not given)	2.8%	8.0%	0.6%	4.5	10.1%	?
O=C(O)c1cccc(-c2ccc(/C=N/Nc3nn[nH]n3)o2)c1	1.7%	15.6%	-10.8%	3.1	9.5%	?
CC(=O)c1cccc(NC(=O)C2Cc3c(-c4ccco4)ccnc3O2)c1 (stereo not given)	16.4µM*	?	.	0.0	.	.
CCc1ccc(/C=C2/SC(=S)N(CCC(=O)NCCCN3CCOCC3)C2=O)cc1	-21.3%	-30.0%	16.0%	-29.5	5.8%	14.9%
CSc1ncccc1C(=O)Nc1cccc(S(=O)(=O)N2CCCCCC2)c1	29.1µM*	?	.	-23.3	.	?
COc1ccc(Cl)cc1-c1nc(-c2ccc(NC(=O)c3cccs3)cc2)no1	20.6µM*	?	30.6%	-22.3	2.4%	-1.7%
CC(C)(C)OC(=O)N1CCC(c2c(C(=O)NCCN3CCOCC3)cnn2-c2cccc(F)c2)CC1	-26.1%	-26.3%	.	.	.	.
CC1=C(C(=O)Nc2ccccc2)C(c2ccccc2C)n2ncc(C(=O)Nc3ccccc3)c2N1 (stereo not given)	-74.3%	?	.	.	.	.
S=c1[nH]nc(COc2ccc(Cl)cc2)n1C1CCCCC1	?	?	1.12µM*	18.6	0.794µM*	1.8%
COc1cccc(C2=CC(c3ccccc3)n3ncnc3N2)c1 (stereo not given)	.	.	-22.0%	.	-12.5%	4.3%
CCOC(=O)C1=CCN(S(=O)(=O)c2ccc(C)cc2)C1c1cccc(C)c1 (stereo not given)	18.4µM*	?	.	31.1	.	.
Oc1ccccc1-c1nc(N2CCCC2)c2ccccc2n1	-29.0%	-12.7%	-9.0%	?	4.5%	-2.8%
c1ccc(-n2ncc3c(N4CCN(CCOc5cccc6ccccc56)CC4)ncnc32)cc1	25.9µM*	16.4µM*	-15.1%	8.0	-3.7%	-4.4%
CC1=C(C(=O)Nc2ccc(C)cc2C)C(c2cccs2)n2nc(SCc3ccc(Cl)cc3)nc2N1 (stereo not given)	11.6µM*	10.3µM*	.	.	.	.
COC(=O)c1cc(C(=O)c2ccc(C(C)(C)C)cc2)c[nH]1	11.6µM*	?	-10.1%	?	2.3%[10 µM]	21.2%
CSC1=N/C(=C\c2ccc(Cl)cc2)C(=O)N1N(C)C	23.1µM*	?	?	.	-2.8%	-17.2%
CCCCNC(=O)c1nc(C2CCN(S(=O)(=O)c3cccc(C(F)(F)F)c3)CC2)oc1-c1ccccc1	8.2µM*	9.2µM*	.	13.0	.	.
C[N+]1(CCC(=O)c2ccccc2)CCCCC1	2.59µM*	3.26µM*	-7.1%	5.9	-14.6%	-0.2%
COc1ncc2nc(-c3cccs3)c(=O)n(C)c2n1	0.8%	-28.1%	-31.1%	.	4.0%	.
O=C(COc1ccc(F)cc1Br)N1CCN(c2ncccn2)CC1	?	-24.6%	24.4%	-6.9	-10.4%	5.0%
SMILES	TDP1 cell noCPT	TDP1 cell CPT	RORgamma inh	IL1B secr inh	VP16 counter	ELG1 DNA repair
COc1cccc(-c2nnc3sc(-c4ccc(C)cc4)nn23)c1	.	.	-4.9%	.	-2.8%	0.0%
CCOC(=O)c1[nH]c(C)c(C(=O)c2ccc(C)cc2)c1C	2.06µM*	2.31µM*	42.9%	3.2	6.6%	?
O=C(C1CC12CCN(Cc1cccc3cccnc13)CC2)N1CCN(Cc2cccs2)CC1 (stereo not given)	?	1.64µM*	.	.	.	.
O=C(Nc1cccc(C(=O)O)c1)/C(=C\c1ccc2c(c1)OCO2)NC(=O)c1ccccc1Cl	-6.1%	2.7%	-14.2%	0.0	1.6%	1.6%
Cc1ccc(NC(=O)CSc2nc3ccc(NC(=O)COc4ccc(C)cc4)cc3s2)cc1	18.4µM*	10.3µM*	.	.	.	.
Cc1cc(C)c(O)c(-c2cc(C(=O)NCCc3ccc(S(N)(=O)=O)cc3)[nH]n2)c1	9.2µM*	-21.6%	11.9%	-50.9*	1.2%	6.0%
CC(C)C(=O)N1CCCC1(C)C(=O)Nc1ccc2c(c1)OCO2 (stereo not given)	1.4%	3.1%	.	4.1	.	.
COc1cc(-c2noc(C)c2C#CCO)cc(OC)c1OC	12.6µM*!	?	-4.9%	-9.3	2.9%	-8.5%
C/C(Cl)=C\Cn1c(O)c(N=NC(N)=S)c2ccccc21	3.66µM*	4.11µM*	3.55µM*	-4.5	5.01µM*	-1.5%
CCc1nc2ccccc2c(C(=O)OCc2nc3ccccc3c(=O)[nH]2)c1C	4.61µM*	3.26µM*	.	-56.0*	.	13µM*
CC(C)[C@H](NC(=O)c1ccc(F)cc1)C(=O)N(C)Cc1cccs1	0.6%	-22.3%	.	0.4	.	9.7%
Fc1ccccc1COc1ccc(Br)cc1CNCc1ccncc1	?	?	?	-22.1	?	?
COC(=O)c1cc2oc(C)cc2n1Cc1c(C)cc(C)cc1C	1.9%	1.2%	.	.	.	.
Cc1ccccc1NC(=O)/C(C#N)=C\c1cc(C)n(-c2ccc(C(=O)O)cc2)c1C	-11.3%	-5.0%	41.9%	-56.2*	1.2%	15.4%
C[C@@H]1CCCCO[C@@H](CN(C)CC2CC2)[C@@H](C)CN([C@H](C)CO)C(=O)c2cc(N(C)C)ccc2O1	10.5%	22.0%	.	15.8	.	.
O=C(Nc1ccc(-c2nc3ncccc3o2)cc1)c1ccc([N+](=O)[O-])o1	3.66µM*	8.2µM*	-38.4%	-80.4*	?	9.2%
COCC(=O)N1CCC2(CCCN(c3cccc(-c4ccccc4)c3)C2)CC1	?	?	-3.7%	.	9.3%	.
COc1cccc(NC(=O)CSC2=C(C#N)C(c3ccco3)C3=C(CCCC3=O)N2)c1 (stereo not given)	-12.7%	3.5%	7.9%	?	-7.0%	-22.4%
